Source: PubChem BioAssay
Only a selection was taken, and hits are over-represented in it overall.
PKM2_inhibitor = blocks activity of human pyruvate kinase M2; P14618; purified PKM2, ATP generation, Kinase-Glo luminescence; Potency, µM (top dose mostly 57.5 µM), hits mostly inhibitors; 260,000 compounds, 0.058% hits; AID 1634; also: nearly all actives have a fitted effect of over 60% in size
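Coupled luciferase luminescence (Kinase-Glo) detects ATP generated from 0.1 mM ADP and 0.5 mM PEP in imidazole buffer pH 7.2 with KCl, MgCl2; 1 h at room temperature. Enzyme at intermediate activity; normalized to uninhibited and no-enzyme controls.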
PKM2_inh_CRC = dose-dependently blocks human pyruvate kinase M2 activity. AID 2263. 55 compounds, 50% hits. shares compounds with PKM2_inhibitor. Potency, µM (highest dose often 57.5 µM), most hits filed as inhibitors. purified hPK-M2, Kinase-Glo ATP luminescence, 1 h
FLuc_counter = counter-screen for pyruvate kinase M2 inhibitors: firefly luciferase inhibition. shares compounds with PKM2_inhibitor. Kinase-Glo firefly luciferase, luminescence, 8 min. Potency, µM (series often up to 57.5 µM), most hits filed as inhibitors. 55 compounds, 30% hits. AID 2265
PKM2_inh_LDH = confirmation of human pyruvate kinase M2 inhibitors, coupled readout; shares compounds with PKM2_inhibitor; purified hPK-M2, LDH-coupled NADH fluorescence kinetic; Potency, µM (titrated, usually from 57.5 µM), hits mostly inhibitors; 55 tested, under 10 active
Hits are given with their value; . = inactive; ? = inconclusive. Calls follow the shape of the dose curve; as a rule, active = well fitted curve in the direction sought with a large enough effect; inconclusive = small, poorly fitted or top-dose-only effect, or another doubt; inactive = no such curve, though single readings can be large; an effect the other way counts as inactive or inconclusive.

SMILES PKM2_inhibitor others
Nn1c(COc2ccc(Cl)cc2)n[nH]c1=S .
O=C1c2ccccc2C(=O)N1SC1CCCCC1 .
O=c1c2ccccc2[se]n1-c1ccccc1 6.31µM PKM2_inh_CRC=5.8µM;FLuc_counter=20.6µM;PKM2_inh_LDH=?
COc1cc(OC)c(OC)cc1CN1CCN(C(=O)Cc2ccccc2)CC1 .
Cc1ccccc1N(CC(=O)NC1CCCC1)C(=O)c1csnn1 .
